How the values were obtained:
Assay in all cases: relative growth (AUC of 72 h growth curve relative to DMSO control, dAUC) (ratio); higher = more growth (less inhibition), active = hit call of the paper
Conditions in all cases: 20 µM;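 active = growth AUC significantly below the DMSO wells by Dunnett test; inactive = the rest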
[1] = test system: Aeromonas 1 (Aeromonas sp. AE235)
Procedure, shortened: (§1)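 Whole sediment communities and bacterial isolates from Icelandic stream sediments and Silwood Park soil were brought to carrying capacity in Luria–Bertani medium. They were then diluted 1:100 into 96-well plates with each chemical at 20 µM in 1% DMSO, and A600 was recorded every hour for 72 h. The area under each growth curve, integrated by spline, was averaged across three biological replicates. This figure, divided by the mean of the DMSO controls, gives relative growth (dAUC).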

[2] = test system: Aeromonas 2 (Aeromonas sobria)
Procedure, shortened: as §1

[3] = test system: Aeromonas 3 (Aeromonas popoffii)
Procedure, shortened: as §1

[4] = test system: Argrobacterium 1 (Agrobacterium sp.)
Procedure, shortened: as §1

[5] = test system: Arthrobacter 1 (Arthrobacter humicola)
Procedure, shortened: as §1

[6] = test system: Arthrobacter 2 (Arthrobacter humicola)
Procedure, shortened: as §1

[7] = test system: Arthrobacter 3 (Arthrobacter sp.)
Procedure, shortened: as §1

[8] = test system: Community 4
Procedure, shortened: as §1

[9] = test system: Community 6
Procedure, shortened: as §1

[10] = test system: Community 7
Procedure, shortened: as §1

[11] = test system: Community 8
Procedure, shortened: as §1

[12] = test system: Community 9
Procedure, shortened: as §1

[13] = test system: Flavobacterium 1 (Flavobacterium glaciei)
Procedure, shortened: as §1

[14] = test system: Flavobacterium 2 (Flavobacterium succinicans)
Procedure, shortened: as §1

[15] = test system: Hymenobacter 1 (Hymenobacter glaciei)
Procedure, shortened: as §1

[16] = test system: Microbacterium 1 (Microbacterium arborescens)
Procedure, shortened: as §1

[17] = test system: Neobacillus 1 (Neobacillus soli)
Procedure, shortened: as §1

[18] = test system: Oryzobacter 1 (Oryzobacter terrae)
Procedure, shortened: as §1

[19] = test system: Paenibacillus 1 (Paenibacillus castaneae)
Procedure, shortened: as §1

SMILES | relative growth [1] | relative growth [2] | relative growth [3] | relative growth [4] | relative growth [5] | relative growth [6] | relative growth [7] | relative growth [8] | relative growth [9] | relative growth [10] | relative growth [11] | relative growth [12] | relative growth [13] | relative growth [14] | relative growth [15] | relative growth [16] | relative growth [17] | relative growth [18] | relative growth [19]
CC(Oc1ccc(Oc2ncc(C(F)(F)F)cc2Cl)cc1)C(=O)O (centres undefined) | 0.952 (inactive) | 0.974 (inactive) | 0.959 (inactive) | 0.969 (inactive) | 1.08 (inactive) | 1.03 (inactive) | 1.08 (inactive) | 1.02 (inactive) | 0.947 (inactive) | 0.985 (inactive) | 1.04 (inactive) | 1.01 (inactive) | 0.929 (inactive) | 0.972 (inactive) | 1.05 (inactive) | 0.984 (inactive) | 0.973 (inactive) | 1.13 (inactive) | 0.966 (inactive)
CC1(C)[C@H](C(=O)O[C@H](C#N)c2cccc(Oc3ccccc3)c2)[C@@H]1C=C(Br)Br | 1.05 (inactive) | 1.04 (inactive) | 1.09 (inactive) | 1.09 (inactive) | 1.16 (inactive) | 0.949 (inactive) | 0.946 (inactive) | 1.01 (inactive) | 1.06 (inactive) | 1.07 (inactive) | 1.06 (inactive) | 1.05 (inactive) | 1.08 (inactive) | 1.02 (inactive) | 1.06 (inactive) | 1.03 (inactive) | 1.1 (inactive) | 1.08 (inactive) | 0.958 (inactive)
CC1(C)C(C(=O)OC(C#N)c2cccc(Oc3ccccc3)c2)C1(C)C (centres undefined) | 0.986 (inactive) | 0.989 (inactive) | 1.08 (inactive) | 1.09 (inactive) | 1.1 (inactive) | 0.685 (inactive) | 0.704 (inactive) | 1 (inactive) | 1.03 (inactive) | 1.09 (inactive) | 1.02 (inactive) | 1.05 (inactive) | 0.939 (inactive) | 0.946 (inactive) | 1.02 (inactive) | 1.03 (inactive) | 0.932 (inactive) | 1.14 (inactive) | 0.918 (inactive)
CCC(C)c1ccccc1OC(=O)NC (centres undefined) | 1 (inactive) | 0.975 (inactive) | 0.991 (inactive) | 1.06 (inactive) | 0.921 (inactive) | 1.08 (inactive) | 1.08 (inactive) | 1.06 (inactive) | 1.07 (inactive) | 1.02 (inactive) | 1.05 (inactive) | 1.07 (inactive) | 1.11 (inactive) | 1.02 (inactive) | 0.856 (inactive) | 1.04 (inactive) | 1.06 (inactive) | 0.993 (inactive) | 1 (inactive)
N#CCNC(=O)c1cnccc1C(F)(F)F | 1.01 (inactive) | 0.97 (inactive) | 1.03 (inactive) | 0.992 (inactive) | 0.965 (inactive) | 0.882 (inactive) | 0.96 (inactive) | 0.954 (inactive) | 0.919 (inactive) | 1.01 (inactive) | 0.986 (inactive) | 0.902 (inactive) | 0.973 (inactive) | 0.944 (inactive) | 0.973 (inactive) | 1.01 (inactive) | 0.935 (inactive) | 1.09 (inactive) | 0.935 (inactive)
N#Cc1nn(-c2c(Cl)cc(C(F)(F)F)cc2Cl)c(N)c1[S+]([O-])C(F)(F)F (centres undefined) | 0.981 (inactive) | 0.935 (inactive) | 1 (inactive) | 1.01 (inactive) | 0.911 (inactive) | 0.914 (inactive) | 0.853 (inactive) | 1.07 (inactive) | 1.06 (inactive) | 0.995 (inactive) | 1.05 (inactive) | 1.04 (inactive) | 0.977 (inactive) | 1.01 (inactive) | 1.05 (inactive) | 1 (inactive) | 0.993 (inactive) | 0.998 (inactive) | 1.02 (inactive)
CCc1nn(C)c(C(=O)NCc2ccc(Oc3ccc(C)cc3)cc2)c1Cl | 1.03 (inactive) | 1.06 (inactive) | 1.05 (inactive) | 1.02 (inactive) | 1.04 (inactive) | 0.892 (inactive) | 1.02 (inactive) | 0.865 (inactive) | 0.897 (inactive) | 1.02 (inactive) | 1.03 (inactive) | 0.885 (inactive) | 1 (inactive) | 1.04 (inactive) | 0.992 (inactive) | 1.02 (inactive) | 1.05 (inactive) | 0.988 (inactive) | 1 (inactive)
Cc1cccc2sc3nncn3c12 | 0.985 (inactive) | 0.988 (inactive) | 1 (inactive) | 0.915 (inactive) | 0.993 (inactive) | 0.932 (inactive) | 1.01 (inactive) | 0.917 (inactive) | 0.96 (inactive) | 1.05 (inactive) | 1.01 (inactive) | 0.899 (inactive) | 1.01 (inactive) | 0.95 (inactive) | 0.996 (inactive) | 1.05 (inactive) | 0.969 (inactive) | 1.05 (inactive) | 0.943 (inactive)
CC(C)N1C(=O)N(c2ccccc2)CS/C1=N\C(C)(C)C | 1.04 (inactive) | 1.1 (inactive) | 1.01 (inactive) | 1.07 (inactive) | 0.994 (inactive) | 0.59 (active) | 0.868 (inactive) | 1.02 (inactive) | 1.02 (inactive) | 1.09 (inactive) | 1.08 (inactive) | 1.03 (inactive) | 0.891 (inactive) | 0.947 (inactive) | 1.06 (inactive) | 1.07 (inactive) | 0.906 (inactive) | 0.973 (inactive) | 1 (inactive)
COCC(C)N(C(=O)CCl)c1c(C)csc1C (centres undefined) | 0.991 (inactive) | 0.984 (inactive) | 0.964 (inactive) | 1.02 (inactive) | 0.907 (inactive) | 0.814 (inactive) | 1.05 (inactive) | 0.913 (inactive) | 0.975 (inactive) | 0.996 (inactive) | 1.01 (inactive) | 1.01 (inactive) | 0.948 (inactive) | 1.01 (inactive) | 0.962 (inactive) | 1.04 (inactive) | 0.98 (inactive) | 0.982 (inactive) | 0.961 (inactive)
CC(C)(C)C(O)(CCc1ccc(Cl)cc1)Cn1cncn1 (centres undefined) | 0.916 (inactive) | 0.917 (inactive) | 1.01 (inactive) | 0.949 (inactive) | 0.544 (active) | 0.232 (active) | 0.39 (active) | 0.913 (inactive) | 0.878 (inactive) | 0.983 (inactive) | 0.995 (inactive) | 0.862 (inactive) | 0.671 (active) | 0.816 (inactive) | 1.04 (inactive) | 1 (inactive) | 0.945 (inactive) | 1.41 | 0.808 (inactive)

Source: the supplement of paper PMC12067926
